Drawing on PubChem BioAssay (Tox21), this text covers Potency and outcome for five compounds.

Each structure is given as a SMILES string. Values joined by “and” are separate entries in the source; they are usually repeats but may differ in a detail not shown here. Identical values can stand only once. Results filed as inconclusive are left out. Where a structure was tested more than once in an assay, its records may differ in their call. Active and inactive are the calls of the source. Unless noted, calls follow the shape of the dose curve; as a rule, active = well fitted curve in the direction sought with a large enough effect in the repeat runs; inconclusive = weak or mixed curves; inactive = no such curve, though single readings can be large; an effect the other way counts as inactive or inconclusive.

Assay [1] in a line: qHTS assay to identify small molecule antagonists of the glucocorticoid receptor (GR) signaling pathway - cell viability counter screen (AID 720693). Also: nearly all actives have a fitted effect of over 55% in size.
A short description of assay [2]: qHTS assay for identifying genotoxic compounds that show differential cytotoxicity against isogenic chicken DT40 cell lines with known DNA damage response pathways - wild type cell line (AID 743012). Also: nearly all actives have a fitted effect of over 60% in size. Also: potency is read from the fitted curve at half-maximal effect. The essentials: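 CellTiter-Glo luminescence readout of viability in wild type DT40 cells after 40 h compound exposure at 37 C/5% CO2; 300 cells/well; reagent incubated 30 min at room temperature before reading.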

Assay [3] in a line: qHTS assay for identifying genotoxic compounds that show differential cytotoxicity against isogenic chicken DT40 cell lines with known DNA damage response pathways - Rev3 mutant cell line (AID 743014). Also: nearly all actives have a fitted effect of over 55% in size. Also: potency is read from the fitted curve at half-maximal effect. On the technique in general: In qHTS, concentration-response curves come from the screen itself.
Assay [4] is described as follows: qHTS assay for identifying genotoxic compounds that show differential cytotoxicity against isogenic chicken DT40 cell lines with known DNA damage response pathways - Rad54/Ku70 mutant cell line (AID 743015). Also: nearly all actives have a fitted effect of over 60% in size. Also: potency is read from the fitted curve at half-maximal effect.
Assay [5] can be described thus: qHTS assay to identify small molecule antagonists of the androgen receptor (AR) signaling pathway - cell viability counter screen (AID 743033; also: nearly all actives have a fitted effect of over 45% in size).
Assay [6] concerns the target Androgen receptor (Homo sapiens) (UniProt P10275). Description: qHTS assay to identify small molecule antagonists of the androgen receptor (AR) signaling pathway (AID 743035; active = well fitted inhibition curve with a large enough effect in the signal ratio in the repeat runs, not every such curve was filed as active; the % refers to the signal ratio). A digest of the protocol:
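AR-bla HEK293 reporter cells; 4 h settle at 37C/5% CO2; compound + R1881 agonist, 16 h at 37C; LiveBLAzer B/G FRET substrate 2 h RT; fluorescence intensity read. qHTS format.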

For assay [7] the target is unchanged. Put plainly: qHTS assay to identify small molecule agonists of the androgen receptor (AR) signaling pathway (AID 743036; active = well fitted activation curve with a large enough effect in the signal ratio in the repeat runs, with a control signal flat, not every such curve was filed as active; the % refers to the signal ratio). A digest of the protocol: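 Quantitative HTS of the Tox21 10K library in HEK293 cells bearing a stably integrated UAS-controlled beta-lactamase reporter. Compound exposure lasted 16 h at 37C. Reporter activity was detected by FRET substrate fluorescence after 2 h at room temperature.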

The target is the same in assay [8]. Put plainly: qHTS assay to identify small molecule agonists of the androgen receptor (AR) signaling pathway using the MDA cell line (AID 743040; also: nearly all actives have a fitted effect of over 20% in size). The essentials: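 Luciferase read-out, ONE-Glo, 30 min RT. Cells: MDA-kb2 AR-luc, MMTV promoter with AR and GR response elements. Compound exposure 16 h, 37C, 0% CO2, after 5 h pre-incubation. qHTS agonist mode.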
Assay [9] can be described thus: qHTS assay to identify small molecule antagonists of the androgen receptor (AR) signaling pathway using the MDA cell line - cell viability counter screen (AID 743041; also: nearly all actives have a fitted effect of over 45% in size). A digest of the protocol:
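Cytotoxicity counter screen: MDA-kb2 AR-luc cells, compound + R1881, 16 h, 37C, 0% CO2; CellTiter-Fluor added at 15.5 h, fluorescence read after 30 min.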

Assay [10] concerns the target Androgen receptor (Homo sapiens) (UniProt P10275). Description: qHTS assay to identify small molecule antagonists of the androgen receptor (AR) signaling pathway using the MDA cell line (AID 743042; also: nearly all actives have a fitted effect of over 55% in size). The essentials: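 MDA-kb2 breast carcinoma cells carrying MMTV-luciferase (AR/GR responsive) were co-treated with compounds and the agonist R1881 for 16 h at 37C. Inhibition read as ONE-Glo luminescence; CellTiter-Fluor fluorescence measured in parallel for cytotoxicity.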

The nature of assay [11]: qHTS assay to identify small molecule antagonists of the thyroid receptor (TR) signaling pathway - cell viability counter screen (AID 743064). Also: nearly all actives have a fitted effect of over 50% in size. The essentials:
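Rat GH3 pituitary tumor cells stably expressing two TR response elements driving luciferase were plated, rested 4 h, then dosed with library compounds and T3 (1 nM final). After 23.5 h at 37 °C, CellTiter-Fluor was added for 30 min and fluorescence recorded.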

Assay [12] relates to thyroid hormone receptor (rat, GH3 cells). Description: qHTS assay to identify small molecule agonists of the thyroid receptor (TR) signaling pathway (AID 743066; calls by dose curve).
For assay [13], the target named is Estrogen receptor (Homo sapiens) (UniProt P03372). Description: qHTS assay to identify small molecule antagonists of the estrogen receptor alpha (ER-alpha) signaling pathway (AID 743069; active = well fitted curve in the direction sought with a large enough effect in the signal ratio in the repeat runs, not every such curve was filed as active; the % refers to the signal ratio). The essentials: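 Beta-lactamase FRET fluorescence is read after 2 hr at room temperature with LiveBLAzer B/G substrate. Before that, ER-alpha-bla HEK293 cells sit 4 hr after plating, then receive compound plus 17beta-estradiol and incubate 18 hr at 37C.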

A short description of assay [14]: qHTS assay to identify small molecule antagonists of the estrogen receptor alpha (ER-alpha) signaling pathway - cell viability counter screen (AID 743074; calls by dose curve;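 also: HEK293 cells carrying ER-alpha-UAS-bla reporter stimulated with 17beta-estradiol; nearly all actives have a fitted effect of over 45% in size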).
Assay [15] addresses Estrogen receptor (Homo sapiens) (UniProt P03372). Description: qHTS assay to identify small molecule agonists of the estrogen receptor alpha (ER-alpha) signaling pathway (AID 743075; calls by dose curve;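 also: HEK293 GripTite cells with ER-alpha and UAS-driven beta-lactamase reporter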).
Assay [16] has the same target. Put plainly: qHTS assay to identify small molecule agonists of the estrogen receptor alpha (ER-alpha) signaling pathway using the BG1 cell line (AID 743079). Also: nearly all actives have a fitted effect of over 20% in size.
Assay [17] can be described thus: qHTS assay to identify small molecule antagonists of the estrogen receptor alpha (ER-alpha) signaling pathway using the BG1 cell line (AID 743080; calls by dose curve;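 also: BG1 cells stimulated with 17beta-estradiol alongside compound; series mostly up to about 70 µM; nearly all actives have a fitted effect of over 25% in size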). The essentials:
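BG1-Luc-4E2 cells (endogenous full-length ER-alpha, 4xERE luciferase) hormone-starved 5 days in charcoal-stripped FBS, plated 4,000/well for 24 h, then compound plus 17beta-estradiol for 21.5 h at 37 C; ONE-Glo luminescence read.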

Assay [18] is described as follows: qHTS assay to identify small molecule antagonists of the estrogen receptor alpha (ER-alpha) signaling pathway using the BG1 cell line - cell viability counter screen (AID 743081).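 Also: compound given together with 17beta-estradiol as the ER stimulus; series mostly up to about 70 µM; nearly all actives have a fitted effect of over 45% in size.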
A further assay addresses Aromatase (Homo sapiens) (UniProt P11511). Description: qHTS assay to identify aromatase inhibitors (AID 743083). Also: series mostly up to about 70 µM; nearly all actives have a fitted effect of over 55% in size.
A short description of assay [19]: qHTS assay to identify small molecule antagonists of the thyroid receptor (TR) signaling pathway (AID 743065). The essentials: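 GH3.TRE-Luc rat pituitary cells (two TREs driving luciferase) were dosed with compound, then stimulated with 1 nM T3 (final) for 23.5 h at 37 C. ONE-Glo luminescence was the read-out, with CellTiter-Fluor fluorescence as the cytotoxicity counter-screen.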

Sequence of Androgen receptor (Homo sapiens) (P10275 whole entry, looked up): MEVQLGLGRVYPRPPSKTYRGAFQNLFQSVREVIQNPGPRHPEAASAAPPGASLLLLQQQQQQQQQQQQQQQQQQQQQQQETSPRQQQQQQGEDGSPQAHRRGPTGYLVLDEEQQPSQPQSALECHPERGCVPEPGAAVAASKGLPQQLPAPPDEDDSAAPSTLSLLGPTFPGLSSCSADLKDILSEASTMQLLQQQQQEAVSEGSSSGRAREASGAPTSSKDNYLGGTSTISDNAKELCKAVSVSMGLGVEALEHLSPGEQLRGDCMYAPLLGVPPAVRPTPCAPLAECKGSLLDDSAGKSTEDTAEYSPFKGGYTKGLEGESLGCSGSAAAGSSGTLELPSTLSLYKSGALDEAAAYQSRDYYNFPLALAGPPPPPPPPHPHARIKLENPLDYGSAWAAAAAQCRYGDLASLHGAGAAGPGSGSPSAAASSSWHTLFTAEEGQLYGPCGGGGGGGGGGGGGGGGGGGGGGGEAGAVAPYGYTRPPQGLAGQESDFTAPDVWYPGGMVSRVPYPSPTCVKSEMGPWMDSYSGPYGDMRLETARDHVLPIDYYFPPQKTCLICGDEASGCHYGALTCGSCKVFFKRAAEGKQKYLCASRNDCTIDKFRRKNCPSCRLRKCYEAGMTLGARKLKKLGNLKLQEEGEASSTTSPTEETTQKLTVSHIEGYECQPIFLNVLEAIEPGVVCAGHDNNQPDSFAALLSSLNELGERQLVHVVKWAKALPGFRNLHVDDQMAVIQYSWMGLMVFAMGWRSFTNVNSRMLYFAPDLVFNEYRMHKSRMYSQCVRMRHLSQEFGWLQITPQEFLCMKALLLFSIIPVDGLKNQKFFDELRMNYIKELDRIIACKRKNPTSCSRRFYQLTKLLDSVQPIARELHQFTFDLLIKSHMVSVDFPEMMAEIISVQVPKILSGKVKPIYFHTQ
Sequence of Estrogen receptor (Homo sapiens) (P03372 whole entry, looked up): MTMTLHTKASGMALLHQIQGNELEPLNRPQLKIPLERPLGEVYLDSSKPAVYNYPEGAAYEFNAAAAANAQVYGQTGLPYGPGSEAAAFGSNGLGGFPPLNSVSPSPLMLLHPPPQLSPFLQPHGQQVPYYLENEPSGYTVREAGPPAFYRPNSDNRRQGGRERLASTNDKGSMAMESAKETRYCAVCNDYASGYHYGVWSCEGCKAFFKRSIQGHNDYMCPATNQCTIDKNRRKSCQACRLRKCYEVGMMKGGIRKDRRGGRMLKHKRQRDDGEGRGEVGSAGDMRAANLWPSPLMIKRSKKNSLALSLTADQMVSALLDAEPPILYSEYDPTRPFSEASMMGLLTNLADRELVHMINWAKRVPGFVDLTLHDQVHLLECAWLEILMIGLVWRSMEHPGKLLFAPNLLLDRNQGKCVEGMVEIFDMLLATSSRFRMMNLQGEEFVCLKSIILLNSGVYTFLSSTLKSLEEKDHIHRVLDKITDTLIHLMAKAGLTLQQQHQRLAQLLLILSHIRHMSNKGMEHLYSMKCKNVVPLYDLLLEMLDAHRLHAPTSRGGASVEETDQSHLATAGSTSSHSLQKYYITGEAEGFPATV
Sequence of Aromatase (Homo sapiens) (P11511 whole entry, looked up): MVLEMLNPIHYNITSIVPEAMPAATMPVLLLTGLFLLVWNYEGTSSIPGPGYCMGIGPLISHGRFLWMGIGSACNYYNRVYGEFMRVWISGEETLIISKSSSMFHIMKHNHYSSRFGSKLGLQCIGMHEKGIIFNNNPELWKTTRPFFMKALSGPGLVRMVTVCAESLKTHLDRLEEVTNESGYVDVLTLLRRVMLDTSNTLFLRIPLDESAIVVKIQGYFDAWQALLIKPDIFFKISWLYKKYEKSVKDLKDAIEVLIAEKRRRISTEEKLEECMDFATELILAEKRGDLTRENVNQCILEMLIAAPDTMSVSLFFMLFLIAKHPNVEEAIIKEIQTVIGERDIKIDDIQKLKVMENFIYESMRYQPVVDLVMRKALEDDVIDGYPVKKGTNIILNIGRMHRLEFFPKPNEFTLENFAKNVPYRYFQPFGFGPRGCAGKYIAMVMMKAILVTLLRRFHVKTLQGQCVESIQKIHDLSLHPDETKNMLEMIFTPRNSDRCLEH

Turning to `NC(=S)NC(N)=S`, the Potency result in assay [1], in assay [5], in assay [6], in [7], in [9] and in [10] was “inactive” throughout. In addition, the Potency result in assay [11], in [13], in [14], in assay [15], in assay [16] and in assay [17] was “inactive” each time. For the same compound, the Potency result (in assay [18]; in the assay with Aromatase (Homo sapiens)) was “inactive” in each case. Further, the Potency is 61.1 µM (active) in [2], 61.1 µM (active) in [3] and 68.6 µM (active) in assay [4]. Moreover, the outcome in assay [8] and in assay [12] was inactive.

On to `CCCCC(CC)CN1CN(CC(CC)CCCC)CC(C)(N)C1` (centres undefined), for which the Potency result in assay [1], in assay [5], in assay [6], in assay [7], in assay [9] and in assay [10] was “inactive” in each case. Also, the Potency entry in assay [19], in assay [13], in [14], in [15], in assay [16] and in assay [17] was “inactive” each time. Also, the Potency entry (in assay [18]; in the assay with Aromatase (Homo sapiens)) was “inactive” in each case. Moreover, the Potency in assay [2] was 10.1 µM (active); in [3], 12.7 µM (active); in assay [4], 8.04 µM (active). Also, the call in [8] and in [12] was inactive.

On to `O=C(O)Cc1ccccc1Nc1c(Cl)cccc1Cl`, for which the Potency result in assay [1], in [2], in assay [5], in assay [6], in assay [7] and in assay [9] was “inactive” in each case. Moreover, the Potency entry in assay [10], in assay [11], in [19], in assay [13], in assay [14] and in assay [15] was “inactive” throughout. The Potency entry (in assay [16]; in assay [17]; in assay [18]; in the assay with Aromatase (Homo sapiens)) was “inactive” each time. For the same compound, the Potency result was “inactive and 61.1 µM (active)” in [3]; “inactive and 68.6 µM (active)” in [4]. Besides, the result in assay [8] and in assay [12] was inactive.

Take `OC[C@@H](O)[C@@H](O)CO`: the Potency entry in assay [1], in assay [2], in assay [3], in assay [4], in assay [5] and in [9] was “inactive” throughout. The Potency result in assay [11], in assay [19], in assay [13], in assay [14], in assay [15] and in [16] was “inactive” in each case. In addition, the Potency entry (in assay [17]; in assay [18]; in the assay with Aromatase (Homo sapiens)) was “inactive” in each case. The result in assay [12] was inactive.

In the case of `CCCCCCOC(=O)C(C)CC` (centres undefined), the Potency entry in assay [1], in [2], in assay [3], in [4], in [5] and in assay [6] was “inactive” each time. Also, the Potency entry in assay [7], in assay [9], in assay [10], in assay [11], in assay [19] and in assay [13] was “inactive” each time. Further, the Potency entry (in [14]; in assay [15]; in assay [16]; in assay [17]; in [18]; in the assay with Aromatase (Homo sapiens)) was “inactive” each time. Besides, the call in assay [8] and in assay [12] was inactive.
